Assay results as given in PubChem BioAssay (Tox21).
“And” between values parts separate entries of the source, which are not always exact repeats. Equal values may be shown once. Inconclusive results are not listed. A structure can be active in one record and inactive in another. The source made the active and inactive calls. Unless noted, calls come from the whole dose curve.

Columns and labels:
[1] = Nuclear factor erythroid 2-related factor 2/antioxidant responsive element (Nrf2/ARE) small molecule agonists: qHTS cell viability counter screen in human keratinocytes (AID 1919968; active = well fitted curve in the direction sought with a large enough effect in the repeat runs; an effect the other way counts as inactive or inconclusive; note: nearly all actives have a fitted effect of over 55% in size; note: potency is the fitted concentration of half-maximal effect)
How it was run: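 Cells of the KeratinoSens line were plated at 1,500 per well and left for 5 h before compound transfer from DMSO stocks. After a 23 h incubation (37 C, 5% CO2), CellTiter-Fluor was added. Signal was taken as fluorescence intensity 1 h later.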

[2] = Nuclear factor erythroid 2-related factor 2/antioxidant responsive element (Nrf2/ARE) small molecule agonists: luciferase reporter gene qHTS assay in human keratinocytes (AID 1919969); note: nearly all actives have a fitted effect of over 35% in size; note: potency is the fitted concentration of half-maximal effect
[3] = molecular target: Gonadotropin-releasing hormone receptor (Homo sapiens) (UniProt P30968); assay: Human gonadotropin-releasing hormone receptor (GnRHR) small molecule agonists, calcium flux assay in GnRHR-HEK293 cells (AID 1920063); note: nearly all actives have a fitted effect of over 35% in size
How it was run: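 Compounds dissolved in DMSO are pin-transferred onto dye-loaded GnRHR-HEK293 cells, which were seeded 18 h before at 37 C/5% CO2. Calcium signal is read as fluorescence intensity at 1 s intervals for 3 min.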

[4] = molecular target: KiSS-1 receptor (Homo sapiens) (UniProt Q969F8); assay: Human kisspeptin (KISS1R) small molecule agonists, calcium flux assay in KISS1R-HEK293 cells (AID 1920064; active = well fitted curve in the direction sought with a large enough effect in the repeat runs; an effect the other way counts as inactive or inconclusive)
How it was run: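 Cell line: HEK293, stable human KISS1R. Dye loading 1 h at 37 C after 18 h culture. Read: kinetic fluorescence, 480/540 nm, 3 min at 1 s intervals.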

[5] = G protein-coupled receptor (GPCR) small molecule agonists, calcium flux assay: HEK293 wild type cell line counter screen (AID 1920065)
How it was run: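 Tox21 10K compounds, 15 concentrations each in triplicate, pin-transferred in DMSO onto dye-loaded cells; kinetic read at 480/540 nm for 3 min, 1 s intervals.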

[6] = p53 small molecule agonists, cell-based qHTS assay with human liver microsomes: qHTS cell viability counter screen (AID 1963579); note: nearly all actives have a fitted effect of over 45% in size; note: potency is the fitted concentration of half-maximal effect
How it was run: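 Metabolically activated exposure: compounds, human liver microsomes and NADPH (0.5 mg/mL final apiece) were added to p53RE-bla cells seeded 5 h earlier, left 16 h at 37 C, and then assessed for viability by CellTiter-Glo luminescence.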

[7] = p53 small molecule agonists, cell-based qHTS assay with rat liver microsomes: qHTS cell viability counter screen (AID 1963580); note: nearly all actives have a fitted effect of over 45% in size; note: potency is the fitted concentration of half-maximal effect
How it was run: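 Rat liver microsome (0.5 mg/mL final) and NADPH (0.5 mg/mL final) co-incubation with compounds for 16 h at 37 C on HCT-116 p53RE-bla cells; cytotoxicity taken from intracellular ATP luminescence.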

[8] = p53 small molecule agonists, cell-based qHTS assay: qHTS cell viability counter screen (AID 1963581); note: nearly all actives have a fitted effect of over 45% in size; note: potency is the fitted concentration of half-maximal effect
How it was run: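 ATP content measured by luminescence in HCT-116 p53RE-bla cells treated 16 h at 37 C, same wells as the reporter screen.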

[9] = molecular target: 5-hydroxytryptamine receptor 2A (Homo sapiens) (UniProt P28223); assay: 5-hydroxytryptamine receptor 2A (HTR2A) small molecule antagonists, cell-based qHTS assay (AID 1963586); note: nearly all actives have a fitted effect of over 45% in size
How it was run: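 CHO cells stably expressing human HTR2A were plated for 18 h at 37 C, then loaded with calcium dye for 1 h. Compounds were preincubated 5 min at room temperature before DOI (4 nM solution) was added. Kinetic fluorescence was read for 3 min.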

[10] = molecular target: 5-hydroxytryptamine receptor 2A (Homo sapiens) (UniProt P28223); assay: 5-hydroxytryptamine receptor 2A (HTR2A) small molecule agonists, cell-based qHTS assay (AID 1963587); note: nearly all actives have a fitted effect of over 30% in size
How it was run: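 Kinetic calcium-flux fluorescence (2 min, 1 sec intervals) after compound addition in agonist mode. HTR2A-CHO cells were cultured 18 h, then dye-loaded 1 h at 37 C.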

[11] = molecular target: Muscarinic acetylcholine receptor M1 (Homo sapiens) (UniProt P11229); assay: Cholinergic receptor muscarinic 1 (CHRM1) small molecule agonists, cell-based qHTS assay (AID 1963589); note: nearly all actives have a fitted effect of over 35% in size
How it was run: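 Homogeneous fluorescence calcium flux, agonist mode. Human M1-expressing CHO cells; compound dosed at 15 concentrations, three independent runs; signal sampled every 1 sec.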

[12] = cAMP Responsive Elements (CRE) small molecule agonists, cell-based qHTS assay (AID 1963590)
How it was run: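 HEK 293T cells stably bearing CRE-bla were plated at 2,000 cells per well and rested 18 h. Compounds, positive controls or DMSO were added for 3 h at 37 C. LiveBLAzer B/G substrate was then loaded for 2 h at room temperature.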

[13] = cAMP Responsive Elements (CRE) small molecule antagonists, cell-based qHTS assay (AID 1963591; active = well fitted inhibition curve with a large enough effect in the signal ratio in the repeat runs, not every such curve was filed as active; the % refers to the signal ratio)
How it was run: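 First, CRE-bla HEK293T cells settled 18 h at 37 C. Next, compound and 0.25 uM final NKH477 were applied for 3 h. Last, LiveBLAzer B/G substrate was loaded for 2 h at room temperature.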

[14] = molecular target: Beta-2 adrenergic receptor (Homo sapiens) (UniProt P07550); assay: Adrenergic beta2 receptor (ADRB2) small molecule antagonists, cell-based qHTS assay (AID 1963592); note: series mostly up to about 92 µM; nearly all actives have a fitted effect of over 50% in size
How it was run: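 Assay format: CHO-ADRB2 cells, 18-20hr seeding at 37C/5% CO2, then compound plus 1nM isoproterenol agonist mix for 0.5hr RT. Homogeneous time-resolved fluorescence cAMP detection after 1hr, expressed as 665/615 nm ratio.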

[15] = molecular target: Beta-2 adrenergic receptor (Homo sapiens) (UniProt P07550); assay: Adrenergic beta2 receptor (ADRB2) small molecule agonists, cell-based qHTS assay (AID 1963593);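 note: CHO cells stably overexpressing human ADRB2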
How it was run: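 CHO cells stably over-expressing ADRB2 were plated overnight at 37C, then dosed with compounds plus a stimulation mix containing 100uM IBMX and 25uM Ro-20-1724 for 0.5hr at room temperature. cAMP was measured by HTRF competition, 1hr.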

[16] = molecular target: D(2) dopamine receptor (Homo sapiens) (UniProt P14416); assay: Dopamine D2 receptor (DRD2) small molecule agonists, cell-based qHTS assay (AID 1963594); note: nearly all actives have a fitted effect of over 35% in size
How it was run: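 cAMP accumulation in DRD2-HEK293 cells measured by HTRF after 1 h detection; compounds added 10 min before NKH477 (200nM […]) forskolin-analogue stimulation, 30 min at room temperature, with Ro20-1724 present at 0.1 mM final.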

[17] = molecular target: D(2) dopamine receptor (Homo sapiens) (UniProt P14416); assay: Dopamine D2 receptor (DRD2) small molecule antagonists, cell-based qHTS assay (AID 1963595; active = well fitted inhibition curve with a large enough effect in the signal ratio in the repeat runs, with a control signal flat; the % refers to the signal ratio)
How it was run: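 HEK293 cells stably expressing DRD2 were preincubated with 0.1 mM Ro20-1724, then with compound for 10 min at room temperature. Cells were stimulated with 200 nM NKH477 plus 12 nM quinpirole for 30 min, and cAMP was read by HTRF.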

[18] = molecular target: Muscarinic acetylcholine receptor M1 (Homo sapiens) (UniProt P11229); assay: Cholinergic receptor muscarinic 1 (CHRM1) small molecule antagonists, cell-based qHTS assay (AID 1963588); note: nearly all actives have a fitted effect of over 40% in size; note: potency is the fitted concentration of half-maximal effect
How it was run: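 Compounds were tested at 15 concentrations in three independent runs. Dye-loaded CHRM1-CHO cells were exposed 5 min at room temperature before stimulation by acetylcholine added at 50nM. Intracellular calcium was read kinetically on FDSS for 3 min.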

Measured: Potency

Sequence of Muscarinic acetylcholine receptor M1 (Homo sapiens) (P11229 whole entry, looked up): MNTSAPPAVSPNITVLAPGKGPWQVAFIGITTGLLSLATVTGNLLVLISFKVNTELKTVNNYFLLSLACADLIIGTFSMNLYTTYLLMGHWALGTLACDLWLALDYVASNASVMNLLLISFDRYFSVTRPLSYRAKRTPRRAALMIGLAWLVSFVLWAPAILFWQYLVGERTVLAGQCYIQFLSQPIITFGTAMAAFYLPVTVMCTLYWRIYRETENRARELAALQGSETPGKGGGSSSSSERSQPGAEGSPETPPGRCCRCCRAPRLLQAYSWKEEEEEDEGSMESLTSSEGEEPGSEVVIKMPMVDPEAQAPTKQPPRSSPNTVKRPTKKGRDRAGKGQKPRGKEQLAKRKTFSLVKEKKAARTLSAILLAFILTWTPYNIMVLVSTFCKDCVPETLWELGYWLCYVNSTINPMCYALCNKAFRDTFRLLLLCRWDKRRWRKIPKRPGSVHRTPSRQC
Sequence of Beta-2 adrenergic receptor (Homo sapiens) (P07550 whole entry, looked up): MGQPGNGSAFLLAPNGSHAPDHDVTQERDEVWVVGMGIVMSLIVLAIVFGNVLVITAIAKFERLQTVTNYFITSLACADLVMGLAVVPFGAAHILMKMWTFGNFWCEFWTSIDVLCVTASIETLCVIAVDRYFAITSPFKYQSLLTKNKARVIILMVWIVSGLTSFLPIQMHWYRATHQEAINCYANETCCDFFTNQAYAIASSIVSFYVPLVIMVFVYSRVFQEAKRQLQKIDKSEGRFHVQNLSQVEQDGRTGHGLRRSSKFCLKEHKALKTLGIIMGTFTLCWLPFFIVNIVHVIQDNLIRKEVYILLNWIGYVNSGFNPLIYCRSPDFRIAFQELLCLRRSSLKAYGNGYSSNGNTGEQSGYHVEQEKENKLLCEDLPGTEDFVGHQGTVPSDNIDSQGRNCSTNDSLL
Sequence of 5-hydroxytryptamine receptor 2A (Homo sapiens) (P28223 whole entry, looked up): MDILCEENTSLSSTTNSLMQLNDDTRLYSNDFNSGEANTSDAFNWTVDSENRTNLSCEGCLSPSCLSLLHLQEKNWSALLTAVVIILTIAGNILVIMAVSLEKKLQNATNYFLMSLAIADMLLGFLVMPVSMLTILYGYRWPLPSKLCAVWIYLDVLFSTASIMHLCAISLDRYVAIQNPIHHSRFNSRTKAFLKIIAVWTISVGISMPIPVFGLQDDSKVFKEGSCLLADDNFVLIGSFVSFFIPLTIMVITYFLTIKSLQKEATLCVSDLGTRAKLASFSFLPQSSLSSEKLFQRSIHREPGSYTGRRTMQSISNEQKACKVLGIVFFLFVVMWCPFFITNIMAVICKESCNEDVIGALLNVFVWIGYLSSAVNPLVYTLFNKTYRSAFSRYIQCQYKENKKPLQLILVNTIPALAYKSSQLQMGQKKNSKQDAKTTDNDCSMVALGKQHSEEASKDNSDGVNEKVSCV
Sequence of KiSS-1 receptor (Homo sapiens) (Q969F8 whole entry, looked up): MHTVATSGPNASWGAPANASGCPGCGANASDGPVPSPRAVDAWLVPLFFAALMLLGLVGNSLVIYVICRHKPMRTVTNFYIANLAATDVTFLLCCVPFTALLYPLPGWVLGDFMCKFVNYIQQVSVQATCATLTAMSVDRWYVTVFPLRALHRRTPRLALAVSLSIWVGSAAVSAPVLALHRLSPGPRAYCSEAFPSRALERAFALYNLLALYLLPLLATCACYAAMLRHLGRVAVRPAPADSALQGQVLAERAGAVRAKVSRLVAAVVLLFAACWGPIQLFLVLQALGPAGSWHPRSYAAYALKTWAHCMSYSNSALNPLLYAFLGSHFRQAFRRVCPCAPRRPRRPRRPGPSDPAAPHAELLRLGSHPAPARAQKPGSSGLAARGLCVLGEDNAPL
Sequence of Gonadotropin-releasing hormone receptor (Homo sapiens) (P30968 whole entry, looked up): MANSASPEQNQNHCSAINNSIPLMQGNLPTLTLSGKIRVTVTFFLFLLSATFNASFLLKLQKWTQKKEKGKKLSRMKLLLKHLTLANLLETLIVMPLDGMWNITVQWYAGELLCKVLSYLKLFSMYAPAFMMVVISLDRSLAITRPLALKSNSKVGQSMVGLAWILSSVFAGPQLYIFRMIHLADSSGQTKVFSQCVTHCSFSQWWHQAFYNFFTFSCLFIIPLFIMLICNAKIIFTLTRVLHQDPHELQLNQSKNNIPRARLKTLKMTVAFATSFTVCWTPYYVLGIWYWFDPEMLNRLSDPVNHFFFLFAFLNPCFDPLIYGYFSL
Sequence of D(2) dopamine receptor (Homo sapiens) (P14416 whole entry, looked up): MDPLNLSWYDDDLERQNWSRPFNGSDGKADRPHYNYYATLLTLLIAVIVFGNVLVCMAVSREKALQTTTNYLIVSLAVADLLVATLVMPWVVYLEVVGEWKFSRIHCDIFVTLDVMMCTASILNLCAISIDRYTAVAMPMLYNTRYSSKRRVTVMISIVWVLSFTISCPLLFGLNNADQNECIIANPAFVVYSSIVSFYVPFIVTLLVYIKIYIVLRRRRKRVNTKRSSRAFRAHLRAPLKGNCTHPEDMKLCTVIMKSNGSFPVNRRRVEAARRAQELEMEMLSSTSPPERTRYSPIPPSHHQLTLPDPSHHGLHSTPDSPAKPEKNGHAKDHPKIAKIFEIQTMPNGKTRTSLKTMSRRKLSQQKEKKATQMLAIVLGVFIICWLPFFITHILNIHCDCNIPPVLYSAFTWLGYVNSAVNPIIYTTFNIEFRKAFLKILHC

C[N+](C)(C)CC(=O)[O-]
not listed: [18]
inactive: all other assays above

C[C@@H]1O[C@@H](O[C@H]2C[C@@H](O)[C@]3(CO)[C@H]4[C@H](O)C[C@]5(C)[C@@H](C6=CC(=O)OC6)CC[C@]5(O)[C@@H]4CC[C@]3(O)C2)[C@H](O)[C@H](O)[C@H]1O
68.8 nM (active) and inactive: [6]
active: [1] 730 nM and 1.06 µM | [2] 163 nM and 211 nM | [7] 112 nM | [8] 126 nM
inactive: [3] | [4] | [5] | [14] | [16] | [17]

O=C(O)COc1cc(Cl)c(Cl)cc1Cl
not listed: [12] | [13] | [15] | [16]
inactive: all other assays above

ClCc1cccnc1
not listed: [7]
inactive: all other assays above

CN(C)c1nc(=O)n(C2CCCCC2)c(=O)n1C
not listed: [10]
inactive: all other assays above

CCCC[n+]1ccccc1
not listed: [9] | [10] | [11] | [16]
inactive: all other assays above

O=C(O)C(Cl)Cl
not listed: [8] | [9] | [18]
inactive: all other assays above

CCOP(=S)(OCC)Oc1ccc([N+](=O)[O-])cc1
active: [18] 9.54 µM and 18.3 µM
not listed: [8] | [13] | [16]
inactive: all other assays above
